Screening data: PubChem BioAssay, National Center for Advancing Translational Sciences (NCATS)
USP2a inh – blocks human ubiquitin-specific protease USP2a; O75604; USP2 core, Ub-CHOP2 coupled fluorogenic reporter, 485/531; Potency, µM (top dose mostly 38.3 µM), for inactives: at the highest dose activity change, negative = inhibition, hits mostly inhibitors; hit rate 0.01% among 330,000;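 also: potency is read from the fitted curve at half-maximal effect; plate controls were DMSO wells for no effect and full inhibition by NEM control for full effect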
Target sequence (O75604 whole entry, looked up): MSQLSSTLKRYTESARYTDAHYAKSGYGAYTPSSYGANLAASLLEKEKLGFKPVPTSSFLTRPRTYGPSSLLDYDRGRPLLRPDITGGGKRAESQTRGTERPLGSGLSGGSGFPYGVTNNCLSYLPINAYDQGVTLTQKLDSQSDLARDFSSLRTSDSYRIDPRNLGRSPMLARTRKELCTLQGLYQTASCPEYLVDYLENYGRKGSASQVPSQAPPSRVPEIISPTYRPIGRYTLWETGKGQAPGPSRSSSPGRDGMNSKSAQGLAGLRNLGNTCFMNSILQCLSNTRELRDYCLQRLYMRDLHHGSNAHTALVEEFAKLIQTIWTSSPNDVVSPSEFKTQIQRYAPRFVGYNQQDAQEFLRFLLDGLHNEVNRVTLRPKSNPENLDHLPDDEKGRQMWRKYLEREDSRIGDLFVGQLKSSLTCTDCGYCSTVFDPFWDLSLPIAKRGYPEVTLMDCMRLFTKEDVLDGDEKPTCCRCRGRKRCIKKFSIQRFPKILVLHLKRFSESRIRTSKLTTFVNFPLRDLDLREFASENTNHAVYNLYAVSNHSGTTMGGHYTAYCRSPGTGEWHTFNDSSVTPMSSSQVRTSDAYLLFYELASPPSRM
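USP2 core (10nM final) preincubated 30min RT with compound in 20mM Tris-HCl pH 8.0, 2mM CaCl2, 2mM beta-mercaptoethanol, 0.05% CHAPS; 25nM Ub-CHOP2 plus 25nM reporter substrate added, fluorescence (Ex485/Em531) read after 60min.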
S2 tox – cell viability loss in ATXN counter-screen | S2 cells (HEK-293 line with an ATXN2-luciferase reporter) viability, CellTiter-Fluor protease fluorescence, 24 h | hit rate 0.49% among 400,000 | Potency, µM (highest dose often 56.7 µM), usual class: cytotoxic; also: potency is read from the fitted curve at half-maximal effect; nearly all actives have a fitted effect of over 40% in size
ATXN2 expr inh – reduces ATXN2 reporter expression in HEK-293 cells; HEK-293 ATXN2-luciferase reporter, luminescence, 24 h; Potency, µM (highest dose often 57 µM), without a hit: at the highest dose activity change, negative = inhibition, most hits filed as inhibitors; hit rate 0.72% among 360,000; also: potency is read from the fitted curve at half-maximal effect; % is scaled to controls: 0 for no effect and ±100 for the full control effect; nearly all actives have a fitted effect of over 55% in size
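qHTS (up to 57 uM final) was run with 24 h compound exposure of reporter cells at 37 °C. Each well was multiplexed: SteadyGlo luminescence measured ATXN2-luciferase expression after a fluorogenic Gly-Phe-AFC viability readout (25 uM final).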
IL1B secr inh – inflammasome signaling inhibition, IL-1 beta readout; THP-1 LPS/ATP IL-1B secretion, AlphaLISA, 16 h; stronger effect = lower value; activity change, % at 57.5 µM; hit rate 4.7% among 360,000; AID 743279; in the data active = activity change below about -50%; inconclusive = mostly about -30% to -49%; also: % is scaled to controls: 0 for no effect and ±100 for the full control effect
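Secreted IL-1B measured by AlphaLISA bead assay after 16 h compound exposure of THP-1 cells; compounds (final up to 57.5 uM) added 1 h before LPS (250 ng/mL) and ATP (1.25 mM) stimulation; lower signal means less secretion.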
USP1 inh – inhibitors of human USP1/UAF1 deubiquitinase; O94782; recombinant USP1/UAF1, Ub-Rhodamine cleavage fluorescence; Potency, µM (top dose mostly 57.1 µM), without a hit: top-dose activity change, negative = inhibition, hits mostly inhibitors; hit rate 0.23% among 390,000; AID 743255; also: potency is read from the fitted curve at half-maximal effect; % is scaled to controls: 0 for no effect and ±100 for the full control effect; nearly all actives have a fitted effect of over 60% in size
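1 nM enzyme complex + cpd, 15 min RT; start with Ub-Rho 150nM final; kinetic fluorescence ex 480/em 540, 6 reads q60 s. Buffer 50mM HEPES pH 7.8, 0.5mM EDTA, 0.1 mg/ml BSA, 1mM TCEP, 0.01% Tween-20.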
Starred values were filed as active, the others as inactive; i = inactive; ? = inconclusive; . = not tested or not shown; [ ] = remark or other dose. Compounds with a hit are over-represented: about 4.8% of the library has one in this group of screens. Unless noted, calls follow the shape of the dose curve; as a rule, active = well fitted curve in the direction sought with a large enough effect; inconclusive = small, poorly fitted or top-dose-only effect, or another doubt; inactive = no such curve, though single readings can be large; an effect the other way counts as inactive or inconclusive.

SMILES	USP2a inh	S2 tox	ATXN2 expr inh	IL1B secr inh	USP1 inh
CC(/C=C1\SC(=S)N(CCC(=O)Nc2ccc(O)cc2)C1=O)=C\c1ccccc1	5%	?	-31%	-53*	-18%
Cn1c(=S)c2[nH]c(SCC3CCCO3)nc2n(C)c1=O (stereo not given)	.	i	-25%	-88*	-2%
CC(Oc1ccccc1Cl)C(=O)Nc1ccc(S(=O)(=O)N2CCN(C)CC2)cc1 (stereo not given)	.	i	22%	-55*	-9%
Cc1ccc(N2C(=O)CS(=O)(=O)C23C(=O)N(Cc2ccc(Cl)cc2)c2ccccc23)cc1C (stereo not given)	.	i	-12%	.	?
C/C=C/c1ccc(OCCOCCOc2cccc3cccnc23)c(OC)c1	0%	i	-17%	0	-11%
Cc1cc(O)c(C(=O)/C=C/c2ccc(Cl)cc2)c(=O)o1	?	.	-10%	?	-22%
Cc1nc(N(C)C2CCCCC2)c2nnn(Cc3ccc(F)cc3)c2n1	.	i	.	2	-27%
O=C(CN1C(=O)NC(c2ccccc2)(c2ccccc2)C1=O)NCC(=O)Nc1ccc(F)cc1	-1%	i	-7%	-17	-6%
Nc1c(-c2nc(-c3ccccc3Cl)no2)nnn1-c1ccccc1F	.	i	74%	.	?
CCCCN(C=O)c1c(CC)nc2c(OCCOc3ccccc3)cccn12	.	?	?	-18	.
CC(NC(=O)C1CCOCC1)c1nnc2n1CCN(Cc1cc3c(cc1Cl)OCO3)CC2 (stereo not given)	.	i	.	.	.
COc1ccc(NC(=O)C(Cc2ccccc2)n2cccc2)cc1 (stereo not given)	0%	i	5%	-73*	-4%
Cc1ccc2occ(CC(=O)Nc3ccc(Cl)c(C(F)(F)F)c3)c2c1	.	?	25µM*	.	?
COc1ccc(C(=O)/C=C/c2ccc(O)cc2)c(O)c1CC=C(C)C	-1%	.	?	-72*	3%
COc1ccc(C(C(=O)NC2CCCCC2)N(C(=O)CCl)c2ccc(C)cc2)cc1 (stereo not given)	-2%	.	?	-106*	1%
COc1ccc2ccccc2c1CNCc1ccc(C)cc1	4%	i	?	-92*	-18%
CCCCNc1c(-c2ccc(OC)c(SC(C)CC)c2)nc2ccc(Cl)cn12 (stereo not given)	1%	?	-20%	-66*	-33%
COc1ccccc1CN(C)C(=O)CN1CCN(S(=O)(=O)c2ccc3c(c2)OCCCO3)CC1	-5%	i	-7%	-13	-11%
CCCCC(CC)Cn1c(O)c(/C=C2\C=NN=C2c2ccccc2)sc1=S (stereo not given)	3%	.	?	-104*	-21%
Cc1ccc(NC(=S)N2CCC(c3nc4ccccc4s3)CC2)cc1C	-9%	i	-11%	-65*	34%
CC1(C)COC(c2ccc(F)c([N+](=O)[O-])c2)=N1	3%	?	19%	-102*	-14%
Nc1nonc1-c1noc(COc2ccccc2Cl)n1	3%	i	77%	-57*	-21%
CC(=Cc1ccccc1)C=C1SC(=S)N(CCCC(=O)Nc2ccc(C(=O)O)c(O)c2)C1=O	.	i	47%	0	.
CCOc1ccc(C2c3c(-c4ccc(C)cc4)n[nH]c3C(=O)N2c2ccc(Cl)cc2)cc1 (stereo not given)	.	.	-28%	.	-26%
Cc1ccc(/C=N/n2cnc3sc4c(c3c2=O)CCCC4)o1	-1%	i	14%	-58*	-19%
SMILES	USP2a inh	S2 tox	ATXN2 expr inh	IL1B secr inh	USP1 inh
COc1ccc(Cl)cc1S(=O)(=O)NC(C)c1cnn(-c2ccccn2)c1C (stereo not given)	.	i	.	11	8%
N#CC1c2ccccc2C=CN1C(=O)N(c1ccccc1)c1ccccc1 (stereo not given)	.	?	?	-97*	?
CC1(C(=O)N/N=C/c2c(F)c(F)c(F)c(F)c2F)CC1(Cl)Cl (stereo not given)	.	?	?	-100*	-18%
O=C(CN1C(=O)COc2ccc(Cl)cc21)Nc1ccc(F)cc1	.	i	-18%	.	-10%
Cc1ccccc1-c1cccc(CN2CCc3nnc(C(C)NC(=O)c4cccnc4)n3CC2)c1 (stereo not given)	.	i	.	.	.
CC1(C)N=C(N)N=C(N)N1c1ccc(Cl)cc1	.	i	.	.	.
Cc1cccc(-c2cc3nc4c(c(NCc5ccco5)n3n2)CCCC4)c1	-6%	?	-39%	-98*	?
COc1ccc(C)cc1NC(=O)CN1C(=O)COc2ccc(S(=O)(=O)N3CCCCCC3)cc21	-8%	?	-15%	-54*	-15%
Cc1ccc(C(N)=O)cc1Nc1nccc(-c2cn(C(C)C)c3cnccc23)n1	.	.	12µM*	.	.
CCOC(=O)c1cc2c(ccn2C)n1CC(=O)N(Cc1ccccc1)c1ccc(F)cc1	-1%	i	-15%	8	-16%
CS(=O)(=O)n1nc(OC(=O)c2cccc3ccccc23)cc1N	-1%	i	10%	-57*	-7%
O=C(COc1ccccc1)NCC(c1ccco1)N1CCN(c2ccc(F)cc2)CC1 (stereo not given)	-7%	i	-26%	-54*	-6%
Cc1ccccc1CS(=O)(=O)c1ccc(C(=O)N2CCC(C)CC2)cc1[N+](=O)[O-]	-1%	i	.	-18	?
CCOC(=O)c1cnc2ccc(OC)cc2c1Nc1ccc(N2CCN(C)CC2)cc1	-1%	i	?	-24	i
COc1ccc(Nc2nc(N)c3cc(OC)c(OC)cc3n2)cc1	.	.	.	.	2%
COc1cccc(C(=O)OCC(=O)NC23CC4CC(CC(C4)C2)C3)c1	1%	?	-1%	-1	-21%
O=C(CCn1c(=O)[nH]c2ccccc21)NCC1Cc2cc(Cl)cc(-c3ccncc3)c2O1 (stereo not given)	.	i	.	.	.
Clc1cccc(CNc2ccn3nc(-c4cccc(Cl)c4)cc3n2)c1	.	?	15%	-51*	.
NS(=O)(=O)c1cccc(NC(=O)COC(=O)/C(=C/c2cccs2)c2cccs2)c1	-2%	i	2%	-93*	-10%
Cc1cc(C)c2c(N)c(S(=O)c3ccc(C(C)(C)C)cc3)sc2n1 (stereo not given)	3%	i	-17%	-67*	-4%
CC(=O)Nc1ccc(S(=O)(=O)N(C)CC(=O)N2CCN(C(=O)c3ccco3)CC2)cc1	0%	i	1%	9	-12%
CC(=O)c1cccc(NC(=O)/C=C/c2ccc([N+](=O)[O-])s2)c1	3%	.	?	-104*	0%
COc1ccc(NC(=O)c2c(C)oc3ccc(O)c(CN4CCC(C)CC4)c23)cc1Cl	.	14µM*	-19%	.	-25%
O=c1c(-c2ccccc2)c1-c1ccccc1	12%	8.9µM*	8.9µM*	.	.
CCN(CC)C(=O)C(Sc1nnnn1-c1ccc(O)cc1)c1ccccc1 (stereo not given)	1%	i	-5%	-74*	-20%
CC(C)CCn1nnnc1C(c1ccc(N(C)C)cc1)N1CCN(C(=O)c2ccco2)CC1 (stereo not given)	-2%	i	4%	-65*	0%
O=[N+]([O-])c1cccc(-c2nc(-c3cccs3)c(-c3cccs3)[nH]2)c1	-1%	i	-13%	-15	-6%
C#CCNC(=O)C1=C[C@@H](c2cn(C(C)=O)c3ccccc23)C[C@@H](OCc2ccc(CO)cc2)O1	1%	i	-6%	17	-11%
